Data: PubChem BioAssay (Tox21)
Inconclusive results are not listed. The source made the active and inactive calls. Unless noted, calls come from the whole dose curve; as a rule, active = well fitted curve in the direction sought with a large enough effect in the repeat runs; inconclusive = weak or mixed curves; inactive = no such curve, though single readings can be large; an effect the other way counts as inactive or inconclusive.

Tests used:
[1] = qHTS assay to identify small molecule agonists of the vitamin D receptor (VDR) signaling pathway - cell viability counter screen (AID 743224); note: series mostly up to about 63 µM; nearly all actives have a fitted effect of over 50% in size
Procedure, shortened: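 VDR-bla cells were preincubated 4 h at 37C/5% CO2, then exposed to compounds for 16 h. After the 2 h room-temperature bla FRET read, CellTiter-Glo was added to the same wells and luminescence read after 30 min.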

[2] = qHTS assay to identify small molecule antagonists of the vitamin D receptor (VDR) signaling pathway - cell viability counter screen (AID 743225); note: nearly all actives have a fitted effect of over 50% in size
Procedure, shortened: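 Compounds were pinned onto VDR-bla HEK 293T cells together with 1-alpha,25-dihydroxyvitamin D3 at 3 nM final. After 16 h at 37C and 5% CO2 plus the reporter readout, cell viability was measured by CellTiter-Glo luminescence (30 min, room temperature).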

[3] = qHTS assay to identify small molecule agonists of the NFkB signaling pathway (AID 1159509; active = well fitted curve in the direction sought with a large enough effect in the signal ratio in the repeat runs, not every such curve was filed as active; the % refers to the signal ratio; note: series mostly up to about 61 µM)
Procedure, shortened: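 NFkB-bla ME-180 cells with a beta-lactamase reporter under an NF-kB response element were plated overnight, treated with compounds in DMSO for 5 hr at 37 C, then loaded with FRET substrate for 1.5 hr at room temperature.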

[4] = qHTS assay to identify small molecule agonists of the NFkB signaling pathway - cell viability counter screen (AID 1159515; calls by dose curve; note: series mostly up to about 61 µM; nearly all actives have a fitted effect of over 55% in size)
Procedure, shortened: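 NFkB-bla ME-180 cells, 2,000/well, were plated overnight at 37 C, 5% CO2, then exposed to compounds in DMSO for 5 hr. After the bla FRET read, CellTiter-Glo was added to the same wells; luminescence was read after 30 min at room temperature.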

[5] = qHTS assay to identify small molecule agonists of the endoplasmic reticulum stress response signaling pathway (AID 1159516; active = well fitted activation curve with a large enough effect in the signal ratio in the repeat runs, not every such curve was filed as active; the % refers to the signal ratio)
Procedure, shortened: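 CellSensor ESRE-bla HeLa cells, carrying a beta-lactamase reporter driven by the ER stress response element, were plated overnight and exposed to compounds for 5 hr at 37 C. Reporter activity was read as FRET substrate fluorescence after 2 hr at room temperature.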

[6] = qHTS assay to identify small molecule agonists of the endoplasmic reticulum stress response signaling pathway - cell viability counter screen (AID 1159517; calls by dose curve; note: series mostly up to about 61 µM; nearly all actives have a fitted effect of over 50% in size)
Procedure, shortened: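 Luminescence readout: CellTiter-Glo, 30 min RT, same wells as the ESRE-bla reporter read. HeLa ESRE-bla, 1,500 cells/well, o/n 37 C; cpd 5 hr 37 C/5% CO2.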

[7] = qHTS assay to identify small molecule antagonists of the retinoid-related orphan receptor gamma (ROR-gamma) signaling pathway - cell viability counter screen (AID 1159520); note: nearly all actives have a fitted effect of over 50% in size
Procedure, shortened: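 Tet-on ROR gamma CHO cells (1,000/well) were plated 4 hr, given compounds in DMSO for 2 hr at 37 C, then induced with 1 uM final doxycycline for 16 hr. Viability was read as ATP by CellTiter-Glo luminescence after 30 min.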

[8] = target: Nuclear receptor ROR-gamma (Homo sapiens) (UniProt P51449); assay: qHTS assay to identify small molecule antagonists of the retinoid-related orphan receptor gamma (ROR-gamma) signaling pathway (AID 1159521)
Procedure, shortened: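 Test compounds were applied to Tet-on RORγ CHO cells 2 h ahead of doxycycline hyclate (1 uM final). Luciferase reporter activity was quantified by luminescence after 16 h at 37 C and 5% CO2.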

[9] = qHTS assay to identify small molecule agonists of the AP-1 signaling pathway - cell viability counter screen (AID 1159525; calls by dose curve; note: nearly all actives have a fitted effect of over 55% in size)
Procedure, shortened: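 ME-180 AP-1-bla, 2500 cells/well, Opti-MEM + 0.5% dialyzed FBS; overnight 37 °C; cpd 15-pt titration, 5 h 37 °C; CellTiter-Glo 30 min RT; luminescence read; normalised to TOAB and DMSO controls.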

[10] = qHTS assay to identify small molecule agonists of the AP-1 signaling pathway (AID 1159526; calls by dose curve)
[11] = target: Retinoic acid receptor RXR-alpha (Homo sapiens) (UniProt P19793); assay: qHTS assay to identify small molecule agonists of the RXR signaling pathway (AID 1159527; calls by dose curve; note: nearly all actives have a fitted effect of over 35% in size)
Chain of Retinoic acid receptor RXR-alpha (Homo sapiens) (P19793 whole entry, looked up): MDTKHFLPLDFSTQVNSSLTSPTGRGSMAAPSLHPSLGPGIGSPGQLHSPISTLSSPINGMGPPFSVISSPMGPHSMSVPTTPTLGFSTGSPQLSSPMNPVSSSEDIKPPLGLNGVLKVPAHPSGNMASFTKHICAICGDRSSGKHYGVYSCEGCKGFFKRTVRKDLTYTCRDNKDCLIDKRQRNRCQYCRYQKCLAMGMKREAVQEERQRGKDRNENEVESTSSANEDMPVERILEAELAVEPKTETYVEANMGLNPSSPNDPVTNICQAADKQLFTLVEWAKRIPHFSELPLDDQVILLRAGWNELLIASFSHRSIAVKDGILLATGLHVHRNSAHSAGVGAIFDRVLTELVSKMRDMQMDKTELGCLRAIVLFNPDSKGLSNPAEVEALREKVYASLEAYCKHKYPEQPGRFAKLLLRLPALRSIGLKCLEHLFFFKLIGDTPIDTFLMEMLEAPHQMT
Procedure, shortened: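 Using 9-cis retinoic acid as the reference agonist, chemicals were tested in HEK 293T cells […] for 16 hr; substrate loading lasted 2 hr at room temperature.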

[12] = qHTS assay to identify small molecule agonists of the RXR signaling pathway - cell viability counter screen (AID 1159529)
Procedure, shortened: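 Compounds dissolved in DMSO were pinned onto HEK 293T cells carrying a beta-lactamase reporter under RXR-alpha control and incubated 16 hr. Cytotoxicity was then quantified by CellTiter-Glo luminescence.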

[13] = qHTS assay to identify small molecule antagonists of the retinoid acid receptor (RAR) signaling pathway - cell viability counter screen (AID 1159551); note: nearly all actives have a fitted effect of over 35% in size
Procedure, shortened: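 C3RL4 cells were seeded overnight at 37 C, then treated with compounds plus 1 uM (final) retinol for 6 h at 37 C. Viability was read as ATP by CellTiter-Glo luminescence after 30 min at room temperature.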

[14] = qHTS assay to identify small molecule antagonists of the retinoic acid receptor (RAR) signaling pathway (AID 1159552; note: nearly all actives have a fitted effect of over 50% in size)
Procedure, shortened: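 Test chemicals and DMSO controls were pin-transferred onto C3RL4 cells a day after seeding; retinol (1 uM final) followed at once. Luminescent reporter output was quantified after 6 hr of co-incubation and 30 min with detection reagent.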

[15] = qHTS assay to identify small molecule agonists of the retinoic acid receptor (RAR) signaling pathway (AID 1159553)
Procedure, shortened: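 C3RL4 cells carrying a RARE luciferase reporter were plated overnight at 37 C, then exposed to compounds in DMSO for 6 hr at 37 C and 5% CO2. Luminescence was read 30 min after luciferase reagent addition at room temperature.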

[16] = qHTS assay to identify small molecule antagonists of the estrogen related receptor (ERR) signaling pathway - cell viability counter screen (AID 1224818);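 note: series mostly up to about 46 µM; viability measured after 17.5 h of compound exposure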
Procedure, shortened: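 ERR reporter cells plated 6 h at 37 C/5% CO2, then compounds in DMSO pin-transferred and incubated 17.5 h at 37 C. Viability read as CellTiter-Fluor fluorescence after 30 min at 37 C.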

[17] = qHTS assay to identify small molecule antagonists of the estrogen related receptor (ERR) signaling pathway (AID 1224819)
Procedure, shortened: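 ERR reporter cells were plated at 2,000 cells/well and left 6 h at 37 C/5% CO2 before pin-tool transfer of compounds in DMSO. After 18 h at 37 C, One-Glo was added and luminescence was read 30 min later at room temperature.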

[18] = qHTS assay to identify small molecule agonists of the estrogen related receptor (ERR) signaling pathway (AID 1224820)
Procedure, shortened: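 ERR reporter cells (NTP line) plated 2,000/well, incubated 6 h at 37 C/5% CO2, then pinned with compounds in DMSO and held 18 h at 37 C. One-Glo added; luminescence read after 30 min at room temperature.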

[19] = tested on: estrogen-related receptor alpha (ERRalpha) with PGC-1alpha coactivator, human; assay: qHTS assay to identify small molecule antagonists of the estrogen related receptor signaling pathway with the pleiotropic PPARgamma coactivator (PGC) (AID 1224821; calls by dose curve)
Procedure, shortened: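 Cells engineered for PGC/ERR signalling (line from NTP) were plated 6 h at 37 C/5% CO2, then exposed to DMSO-dissolved compound for 18 h at 37 C. Luciferase activity was read by One-Glo luminescence after 30 min at room temperature.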

[20] = qHTS assay to identify small molecule antagonists of the estrogen related receptor signaling pathway with the pleiotropic PPARgamma coactivator (PGC) cell viability counter screen (AID 1224822; note: series mostly up to about 46 µM)
Procedure, shortened: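 PGC/ERR cells were seeded at 2,000 cells/well, rested 6 h at 37 C/5% CO2, then given compounds in DMSO by pin tool and incubated 17.5 h at 37 C. Viability came from CellTiter-Fluor fluorescence after 30 min.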

Measured: Potency

CC(=O)CCC(C)C
not listed: [16] | [17] | [18] | [19] | [20]
inactive: all other assays above

CCN(CC)CCOC(=O)c1ccc(N)cc1
inactive: all assays above

CCN1CCCC1=O
not listed: [16] | [17] | [18] | [19] | [20]
inactive: all other assays above

CN(C)C=O
not listed: [16] | [17] | [18] | [19] | [20]
inactive: all other assays above

N[C@@H](Cc1c[nH]c2ccc(O)cc12)C(=O)O
not listed: [17] | [18] | [19]
inactive: all other assays above

CCOCCO
not listed: [16] | [17] | [18] | [19] | [20]
inactive: all other assays above

CCCCOC(=O)CCCCCCCCC(=O)OCCCC
not listed: [13] | [16] | [17] | [18] | [19] | [20]
inactive: all other assays above

Cc1cccc2ccccc12
not listed: [13] | [16] | [17] | [18] | [19] | [20]
inactive: all other assays above
